CYP2C19 inhib: inhibitors of human CYP2C19; P33261; CYP2C19 Supersomes, luciferin-H EGE luminescence, 30 min; inhibition, % at 5 µM; hit rate 21% among 96,000;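 active = CYP2C19 inhibition above a set limit at 5 µM in the primary screen, cut at about 50% in these data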
sEH activator: activators of human soluble epoxide hydrolase. hit rate 0.04% among 91,000. purified human sEH enzymatic activity, activator screen. activation, % at 2 µM. P34913; in the data active = activation above about 37%
CYP2C19 act: activators of human cytochrome P450 2C19 | P33261 | recombinant CYP2C19, luciferin-H EGE luminescence; hits give high values; 0 = fully inhibited enzyme, 1 = untreated enzyme | activation factor at 5 µM | 96,000 tested, under 10 active;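 active = activation factor of at least 2 at 5 µM in the primary screen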
CYP2C9 inh: blocks human cytochrome P450 2C9 | P11712 | CYP2C9 Supersomes, luciferin-H conversion, luminescence | inhibition, % at 5 µM | hit rate 20% among 96,000;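 active = blocking of liver enzyme CYP2C9 beyond about 50% at 5 µM, limit read from the data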
Target sequence (P11712 whole entry, looked up): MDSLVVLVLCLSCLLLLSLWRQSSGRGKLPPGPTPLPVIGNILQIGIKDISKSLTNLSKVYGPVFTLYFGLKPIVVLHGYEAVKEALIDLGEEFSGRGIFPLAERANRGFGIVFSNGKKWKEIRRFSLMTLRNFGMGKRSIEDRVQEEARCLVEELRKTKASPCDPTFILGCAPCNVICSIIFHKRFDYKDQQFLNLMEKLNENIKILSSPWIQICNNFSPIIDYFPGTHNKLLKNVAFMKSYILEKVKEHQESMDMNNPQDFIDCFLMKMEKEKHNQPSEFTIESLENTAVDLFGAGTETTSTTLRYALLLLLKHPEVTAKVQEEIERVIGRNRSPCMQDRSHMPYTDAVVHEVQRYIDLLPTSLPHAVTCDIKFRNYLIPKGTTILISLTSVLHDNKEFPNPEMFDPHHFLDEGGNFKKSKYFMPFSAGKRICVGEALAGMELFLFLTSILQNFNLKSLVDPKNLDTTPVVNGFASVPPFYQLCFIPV
sEH inhibitor: inhibitors of human soluble epoxide hydrolase; P34913; recombinant human sEH enzymatic activity assay; inhibition, % at 2 µM; hit rate 0.34% among 91,000; in the data active = inhibition above about 80%
CYP2C9 act: increases human cytochrome P450 2C9 activity. AID 1024. hit rate 1.4% among 96,000. P11712. activation factor at 5 µM. recombinant CYP2C9, luciferin-H conversion, luminescence; hits give high values; factor 1 = untreated enzyme, 0 = blocked;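 active = activation factor of 2 or more for CYP2C9 at a 5 µM dose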
Each line names hits and unclear results; the compound was inactive in the other large screens. Only some compounds are listed: those with a hit (about 27% of all), similar ones and a draw of the others.

O=C(Oc1ccc(C(=S)N2CCOCC2)cc1Br)c1cc(Cl)ccc1Cl	CYP2C9 act 2.4
O=S(=O)(c1ccccc1)c1nc(-c2ccccc2)oc1N1CCCCC1	none
COC(=O)c1[nH]c2ccccc2c1NC(=O)CNC1CCCCC1	none
CN(C)C(=O)CSCc1c(Cl)cccc1Cl	none
CCCCOc1ccc(C2(C)CC(=O)NC2=O)cc1 (configuration not stated)	CYP2C19 inhib 51 (no result: sEH activator, sEH inhibitor)
Cc1ccc2c(Cl)cc(Cl)c(OCc3c(C)noc3C)c2n1	CYP2C19 inhib 67
O=C(O)c1ccc(NC(=S)NC(NC(=O)c2ccco2)C(Cl)(Cl)Cl)cc1 (configuration not stated)	none
COc1ccc(CN(C(=O)c2ccco2)c2ccccc2)cc1	none (no result: CYP2C19 inhib, CYP2C19 act, CYP2C9 inh, CYP2C9 act)
O=C(Nc1ccc2c(c1)OCCO2)C1CCCN1S(=O)(=O)c1cccc2cccnc12 (configuration not stated)	CYP2C9 inh 97 (no result: sEH activator, sEH inhibitor)
CCOc1cc(CNCCO)cc(Br)c1OCc1ccccc1Cl	CYP2C19 inhib 54.8
COC(=O)c1cccc(-n2nnnc2SCC(=O)Nc2cc(C)on2)c1	CYP2C19 inhib 51.4, CYP2C9 inh 51.5
CCCCN1C(=O)c2ccc(C(=O)NC3=NCCS3)cc2C1=O	CYP2C9 inh 72
Cc1nc2ncnn2c(C)c1CCC(=O)NCc1ccc2c(c1)OCO2	none
COc1cc(OC)cc(C(C(=O)NCc2ccccc2)N(Cc2ccco2)C(=O)c2ccno2)c1 (configuration not stated)	CYP2C19 inhib 69, CYP2C9 inh 60
O=C(N/N=C\c1ccc(F)cc1)c1csnn1	none
CCOC(=O)c1c(C)[nH]c(C(=O)CSc2nnc(C3CC3)n2N)c1C	CYP2C19 inhib 69, CYP2C9 inh 66
CSCCOC(=O)C1=C(C)Nc2ccc(C)cc2S1	CYP2C9 inh 61
Cn1c(N2CCCC2)nc2c1c(=O)n(Cc1ccc(Cl)cc1)c(=O)n2C	none
Nn1cnnc1SC1CCCCC1NS(=O)(=O)c1ccccc1 (configuration not stated)	CYP2C19 inhib 81
COc1cc(/C=N/NC(=Nc2ccc(C)cc2)c2nc3ccccc3s2)ccc1O	CYP2C9 inh 94
COc1cc(C)c(C(C)C)cc1S(=O)(=O)N1CCN(C)CC1	none
COc1ccc(OC)c(NC(=S)N2CCN(C/C=C/c3ccccc3)CC2)c1	none
Cc1ccc(OCC(O)CN2C(=O)NC(C)(C)C2=O)cc1 (configuration not stated)	none (no result: CYP2C19 inhib, CYP2C19 act, CYP2C9 inh, CYP2C9 act)
CCCSCCCNC(=O)Cn1cc2c(n1)CCC(C)C2 (configuration not stated)	CYP2C19 inhib 50.8
CCOC(=O)c1c(C)nc(-c2ccccc2)nc1N	CYP2C19 inhib 81.5, CYP2C9 inh 67.0
Clc1ccccc1CSc1nc2ccncc2[nH]1	CYP2C19 inhib 99
CC(=O)n1c2ccccc2c2ccccc21	CYP2C9 inh 68
Cc1ccc(-c2ccc(/C=N/N3C(=O)C4C5C=CC(C6CC56)C4C3=O)o2)c([N+](=O)[O-])c1 (configuration not stated)	none
CS(=O)(=O)c1ccc2nc(N)sc2c1	none
Nc1cc(Cl)nc(N/N=C/c2ccccc2[N+](=O)[O-])n1	none
Cc1cc(Oc2ccccc2)nc2ccc(O)cc12	CYP2C19 inhib 80 (no result: sEH activator, sEH inhibitor)
CC(C)C(=O)N(c1ccc2oc(=O)sc2c1)S(=O)(=O)c1ccccc1	none
CCO/C=C/C(O)(CNC(=O)COc1ccccc1F)C(F)(F)F (configuration not stated)	CYP2C19 inhib 84.8
O=C(Cn1cnc2c(oc3ccccc32)c1=O)NCC1CCCO1 (configuration not stated)	none
CC12CC(NC(=O)N1c1cccc(C(=O)N3CCN(c4ccccc4)CC3)c1)c1ccccc1O2 (configuration not stated)	CYP2C19 inhib 57.9, CYP2C9 inh 53.0
CCCNC(=O)NC(=O)CSc1nnc(C)n1N	none
CCCCCOC(=O)NCC(O)c1ccccc1 (configuration not stated)	none
COc1ccc(-n2c(Cc3cccn3C)nnc2SCC(=O)Nc2cccc(Cl)c2)cc1	CYP2C9 inh 85
CC(C)C(=O)NC(c1ccc([N+](=O)[O-])cc1)c1c(O)ccc2ccccc12 (configuration not stated)	none
CCc1ccc(-c2cc(C(F)(F)F)n3nc(C(=O)Nc4c(C)nn(Cc5ccc(F)cc5)c4C)cc3n2)s1	CYP2C9 inh 70.4
O=C(CCCCn1c(=O)c2ccccc2n(CC(=O)Nc2ccccc2)c1=O)NCc1ccco1	none
Cc1cc2oc(=O)cc(CSc3nc(N)cc(N)n3)c2cc1C(C)C	CYP2C9 inh 77.0
Cc1nnc(NC(=O)CSc2cn(Cc3ccccc3)c3ccccc23)s1	none
CCOC(=O)c1nnc(-c2ccc(C)cc2)nc1Sc1ccccc1Cl	none
CC1(C)CC(=O)C=C(Nc2cccc(O)c2)C1	none
COc1ccc(CNc2nc3c(c(=O)n(Cc4ccc(Br)cc4)c(=O)n3C)n2C)cc1	CYP2C9 inh 63.0
O=C(NC1CC1)C1=NOC(CNc2ncc(C(F)(F)F)cc2Cl)C1 (configuration not stated)	CYP2C19 inhib 85, CYP2C9 act 2.4
COc1ccc(C2Nc3ccccc3C(=O)N2c2ccc(C)cc2)cc1Cn1cc([N+](=O)[O-])cn1 (configuration not stated)	CYP2C9 inh 90
CCOCCCNC(=S)N1C2CCC1CC(NC(=O)NC13CC4CC(CC(C4)C1)C3)C2 (configuration not stated)	none
COc1ccc(-c2cc(C(=O)Nc3nc4c(C)cccc4s3)c3ccccc3n2)cc1OC	none
CCc1ccc2c(CN3CCc4ccccc43)cc(=O)oc2c1	CYP2C19 inhib 94 (no result: sEH activator, sEH inhibitor)
Cc1cc(C)nc(NS(=O)(=O)c2ccc(NC(=O)c3ccc4c(c3)OCO4)cc2)n1	CYP2C9 inh 51.9 (no result: sEH activator, sEH inhibitor)
COc1ccc(-c2ncncc2-c2csc(C)n2)c(O)c1	CYP2C19 inhib 88.9
Cc1cccc(OCCC(=O)NCC(c2ccccc2)N(C)C)c1 (configuration not stated)	none
COc1ccc(S(=O)(=O)Cc2ccc(C(=O)N3CCN(c4ccccc4)CC3)o2)cc1	CYP2C9 inh 66 (no result: sEH activator, sEH inhibitor)
Cc1cccc(OCCC(=O)Nc2c(C)n(C)n(-c3ccccc3)c2=O)c1	none
Cc1cc(NS(=O)(=O)c2ccc(NC(=O)Nc3ccc4c(c3)OCO4)cc2)no1	none (no result: CYP2C19 inhib, CYP2C19 act, CYP2C9 inh, CYP2C9 act)
C=CCN1C(=O)CN=C1Nc1ccc(OC)cc1OC	none
COc1cc(C(=O)NCCc2nc3ccccc3n2C)cc(OC)c1OC	none (no result: CYP2C19 inhib, CYP2C19 act, CYP2C9 inh, CYP2C9 act)
O=C(Nc1nnc(-c2cccs2)o1)c1ccco1	none
Cc1ccc2[nH]c(=O)c(CN(CCc3ccccc3)C(=O)N3CCOCC3)cc2c1	none
